Compound activity as filed in PubChem.
Compounds with a hit are over-represented: about 19% of the library has one in this group of screens.
HT1080 IDH1KD tx: qHTS for induction of synthetic lethality in tumor cells producing 2HG: qHTS for the HT-1080-IDH1KD cell line; HT-1080 IDH1 knockdown viability, ATP luminescence, 48 h; Potency, µM (titrated, usually from 46.1 µM), for inactives: at the top dose activity, negative = toxicity, most hits filed as cytotoxic; 360,000 tested, 2% active; AID 686971, 2013;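 further: potency means the concentration at half of the fitted maximal effect; 0% = DMSO wells and -100% = cell-free medium wells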
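% activity derives from luminescence (CellTiter-Glo), normalised to DMSO and no-cell wells. HT-1080-IDH1KD cells, 750/well, had 48 h compound exposure at 37 °C.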
uPA generation: qHTS for Inhibitors of Cell Surface uPA Generation; 330,000 tested, 0.31% active; AID 540303, 2011; Potency, µM (top dose mostly 38.3 µM), inactives show at the top dose activity change, negative = inhibition, most hits filed as inhibitors; cell surface uPA generation assay, qHTS; active means well fitted inhibition curve with a large enough effect; inconclusive means small, poorly fitted or top-dose-only effect; inactive means no such curve, though single readings can be large or run the other way; tested in mouse RAW 264.7 cells; further: potency means the concentration at half of the fitted maximal effect; nearly all actives have a fitted effect of over 55% in size
HT1080-NT tox: qHTS for induction of synthetic lethality in tumor cells producing 2HG: qHTS for the HT-1080-NT fibrosarcoma cell line; HT-1080-NT fibrosarcoma viability, CellTiter-Glo ATP luminescence, 48 h; 360,000 tested, 1.6% active; AID 686970, 2013; Potency, µM (series often up to 46.1 µM), inactives show at the highest dose activity, negative = less viability, actives largely listed as cytotoxic;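 further: NT is the 2HG producing partner of a matched IDH1 knockdown line; potency means the concentration at half of the fitted maximal effect; 0% = DMSO-treated cells and -100% = media-only wells without cells; nearly all actives have a fitted effect of over 55% in size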
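Viability by CellTiter-Glo luminescence after 48 h compound exposure at 37C of HT-1080-NT cells (750/well, RPMI, 5% FBS). % activity scaled between DMSO wells and medium-only wells, then curve-fitted and categorized by curve class.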
IL1B secr inh: qHTS for Inhibitors of Inflammasome Signaling: IL-1-beta AlphaLISA Primary Screen; THP-1 LPS/ATP IL-1B secretion, AlphaLISA, 16 h; active compounds read low; activity change, % at 57.5 µM; 360,000 tested, 4.7% active; in the data active means activity change below about -50%; inconclusive means mostly about -30% to -49%
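Secreted IL-1B measured by AlphaLISA bead assay after 16 h compound exposure of THP-1 cells; compounds (final up to 57.5 uM) added 1 h before LPS (250 ng/mL) and ATP (1.25 mM) stimulation; lower signal means less secretion.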
DT40 TDP1 no CPT: qHTS for Inhibitors of human tyrosyl-DNA phosphodiesterase 1 (TDP1): qHTS in cells in absence of CPT; DT40 Tdp1-/- hTDP1 cells, no CPT, ATP luminescence, 48 h; Potency, µM (series often up to 46.2 µM), for the others: at the highest dose activity change, negative = growth inhibition, most hits filed as inhibitors; 420,000 tested, 15% active; AID 686978, 2013; further: potency means the concentration at half of the fitted maximal effect; nearly all actives have a fitted effect of over 55% in size
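Readout: luminescence from CellTiter-Glo after 30 min in the dark at RT. Cells: DT40 Tdp1-/- with stable hTDP1, 400/well. Exposure: compounds alone, ≥48 hr, 37 °C.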
DT40 TDP1 CPT: qHTS for Inhibitors of human tyrosyl-DNA phosphodiesterase 1 (TDP1): qHTS in cells in presence of CPT; AID 686979, 2013; chicken DT40 Tdp1-/-;hTDP1 cells + 20 nM CPT, ATP luminescence, 48 h; Potency, µM (doses to about 46.2 µM), for the others: at the highest dose activity change, negative = growth inhibition, usual class: inhibitors; 420,000 tested, 12% active; further: potency means the concentration at half of the fitted maximal effect; nearly all actives have a fitted effect of over 55% in size
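Chicken DT40 Tdp1-/- cells stably complemented with human TDP1 were seeded at 400 cells/well in medium containing 20 nM camptothecin, exposed to pin-transferred compounds, and grown at 37 °C for at least 48 hr. Viability was read as ATP luminescence.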
Starred values were filed as active, the others as inactive; ? = inconclusive; / = no result shown; [ ] = dose if it differs, or a comment. Unless noted, the call rests on the fitted dose curve; in most records, active means well fitted curve in the direction sought with a large enough effect; inconclusive means small, poorly fitted or top-dose-only effect, or another doubt; inactive means no such curve, though single readings can be large; an effect the other way counts as inactive or inconclusive. Unless noted, on the % scale 0 is the no-effect control and ±100 the full control effect.

SMILES | HT1080 IDH1KD tx | uPA generation | HT1080-NT tox | IL1B secr inh | DT40 TDP1 no CPT | DT40 TDP1 CPT
O=[N+]([O-])c1cc([N+](=O)[O-])c(Oc2cncc(Cl)c2)cc1NC1CCCCCCC1 | 15.3% | ? | 14.1% | 2.4 | 14.6µM* | 23.1µM*
O=C(N[C@@H](Cc1ccccc1)C(=O)OCc1ccccc1)c1nc[nH]c1C(=O)N1CCN(c2ccccc2)CC1 | 1.0% | -4.0% | -2.7% | -9.4 | ? | ?
COC(=O)c1ccc(NC(=O)N2CCN(Cc3cc(=O)n4nc(-c5ccc(C)cc5)sc4n3)CC2)cc1 | / | / | / | / | -10.1% | -0.9%
O=C(O)CCCN1C(=O)/C(=C\c2ccccc2OCc2ccccc2)SC1=S | -1.0% | -0.9% | -2.3% | 0.6 | 1.9% | 1.8%
CCOc1ccccc1N(C)C(=O)C1CCN(S(=O)(=O)c2cccc3nonc23)CC1 | 5.1% | 5.5% | 2.3% | -0.6 | 13µM* | ?
Cc1cccc(C)c1NC(=O)C[n+]1cc(-c2ccccc2)n2c1CCC2 | 0.4% | 6.4% | 3.3% | -13.8 | -4.3% | 1.0%
COc1ccccc1P(=O)(c1ccccc1)c1ccc([N+](=O)[O-])cc1 (stereo not given) | 4.6% | -8.5% | 1.3% | 10.5 | ? | 14.0%
O=C(Cc1ccccc1)Nc1sc2c(c1C(=O)Nc1cccc(Cl)c1)CCCCC2 | / | / | / | / | -18.2% | -21.6%
O=C(O)C1C2C=CC(O2)C1C(=O)Nc1ccc(S(=O)(=O)Nc2ccccc2)cc1 (stereo not given) | ? | / | 2.4% | -0.2 | ? | 14.6µM*
Cn1ccc2c(N3CCCCCCC3)cc3c(c21)C1CCC3O1 (stereo not given) | ? | / | ? | -7.9 | 20.6µM* | ?
CCOC(=O)Cc1csc(NC(=O)Cn2cnc3c2c(=O)n(C)c(=O)n3C)n1 | 0.0% | 0.7% | 9.4% | 12.7 | -79.6% | 16.4µM*
CCc1nc2ccc(C(=O)NCCCn3ccnc3)cn2c1N(CC)C(=O)NCCc1ccccc1 | 0.0% | / | 3.5% | -12.0 | -4.1% | -13.7%
CCN(CC)CCC=C(c1cccs1)c1cccs1 | -15.9% | -4.5% | -14.3% | -24.0 | 23.1µM* | ?
CCN(CC(=O)Nc1cccc(F)c1)CC(=O)Nc1ccccc1OC | 6.5% | -0.7% | 0.8% | 6.8 | -0.9% | -3.2%
Cc1ccc(Sc2c([N+](=O)[O-])ncn2C)cc1 | -27.0% | -11.0% | -30.0% | -13.6 | ? | 20.6µM*
COc1cc(COCC(O)CN2CCN(CCN3C(=O)c4cccc5cccc(c45)C3=O)CC2)cc(OC)c1OC (stereo not given) | -22.5% | -5.8% | -20.1% | ? | 11.6µM* | 18.4µM*
Cc1c(C)c2ccc(OC(C)C(=O)NCCCN3CCOCC3)c(C)c2oc1=O (stereo not given) | 16.0% | 4.3% | 0.8% | 19.1 | 18.7% | 8.8%
CCOC(=O)c1c(NC(=O)c2cc(=O)c3cc(Cl)ccc3o2)sc(C)c1C | / | / | / | / | -3.2% | 7.3%
Cc1cc(N2CCN(Cc3nc(-c4ccc(Cl)cc4)oc3C)CC2)cc(C)n1 | 20.6µM* | -13.9% | 20.6µM* | / | 18.4µM* | 11.6µM*
C#CC(=O)CCC1CCCN1C(=O)OC(C)(C)C (stereo not given) | 6.8% | -5.1% | 16.4% | -20.5 | ? | 14.6µM*
CCCC(C)NC(=O)COc1ccc(Sc2ccc(OCC(=O)NC(C)CCC)cc2)cc1 (stereo not given) | -8.3% | -4.7% | -22.1% | -1.2 | 11.6µM* | 8.2µM*
